KB-3-1 cytotox: KB-3-1 parental cell cytotoxicity; KB-3-1 viability, CellTiter-Glo ATP luminescence, 72 h; Potency, µM (top dose mostly 46.1 µM), usual class: cytotoxic; actives 1.4% (n = 400,000); AID 1347075; further: nearly all actives have a fitted effect of over 60% in size
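Here the drug-naive KB-3-1 line serves as comparator for MDR sub-line selectivity; cells received compound titrations, 72 h at 37 °C, then CellTiter-Glo readout.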
MCF10A rerep: induces DNA re-replication in MCF 10a normal breast cells. MCF 10A DNA re-replication, Hoechst nuclear intensity, 48 h. Potency, µM (doses to about 46.1 µM), usual class: activators. actives 2.9% (n = 350,000). AID 624296; further: nearly all actives have a fitted effect of over 50% in size
SW480 rerep: induces DNA re-replication in SW480 colon adenocarcinoma cells | Potency, µM (series often up to 46.1 µM), actives largely listed as activators | SW480 DNA re-replication, Hoechst DNA content imaging, 48 h | actives 1.8% (n = 340,000); further: nearly all actives have a fitted effect of over 55% in size
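Readout is total intensity of Hoechst-stained nuclei, excited at 405 nm and collected at 500-530 nm. Compound treatment lasted 48 hr at 37 C in 5% CO2 before staining.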
KB-V1 cytotox: KB-V1 MDR subline cytotoxicity | AID 1347076 | Potency, µM (top dose mostly 46.1 µM), actives largely listed as cytotoxic | KB-V1 MDR cells viability, CellTiter-Glo, 72 h | actives 3.4% (n = 400,000); further: nearly all actives have a fitted effect of over 60% in size
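Cytotoxicity toward P-gp-expressing KB-V1 cells was determined as loss of CellTiter-Glo luminescence after 72 h at 37 degrees C. Compounds were tested in quantitative HTS format across a concentration range, with curves fitted to normalized data.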
PINK1 modulator: PINK1 expression modulation | PINK1 immunofluorescence, high-content cytometry, 24 h | actives 0.2% (n = 410,000) | Potency, µM (doses to about 76.6 µM), usual class: activators; active means well fitted activation curve with a large enough effect; inconclusive means small, poorly fitted or top-dose-only effect; cell line not stated here; further: nearly all actives have a fitted effect of over 65% in size
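Fluorescence from anti-PINK1 antibody, together with nuclear and cell stains, was scanned on a laser-scanning cytometer. Before staining, stable-line cells were incubated 24 hours with compounds at 5 concentrations; primary antibody 12 h at 10 degrees C.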
A number is an active result; n = inactive; u = inconclusive; x = not tested or not shown. Compounds with a hit are over-represented: about 6.7% of the library has one in this group of screens. Unless noted, the call rests on the fitted dose curve; in most records, active means well fitted curve in the direction sought with a large enough effect; inconclusive means small, poorly fitted or top-dose-only effect, or another doubt; inactive means no such curve, though single readings can be large; an effect the other way counts as inactive or inconclusive.

SMILES	KB-3-1 cytotox	MCF10A rerep	SW480 rerep	KB-V1 cytotox	PINK1 modulator
Cc1ccc(-c2nc3ccccc3s2)cc1NC(=S)NC(=O)c1ccccc1	n	13µM	n	n	n
O=C(/C=C/c1cccc([N+](=O)[O-])c1)c1ccc([N+](=O)[O-])o1	u	1.64µM	u	n	n
Cc1ccc(Cl)cc1NC(=O)CSc1ccc(C(=O)O)cn1	n	x	x	u	n
O=C(CSc1nnc(-c2ccccc2)n1Cc1ccccc1)NNC(=O)c1ccccc1O	u	n	5.17µM	n	n
CN(CC(=O)Nc1ccc(OC(F)(F)F)cc1)C(=O)c1ccccc1SCC(=O)N1CCCC1	16.4µM	n	n	7.31µM	n
CCn1nc(NC(=O)CC(C)C)c2cc3ccc(C)cc3nc21	n	u	u	n	n
COc1ccc(N(CC(=O)NC2CCCCCC2)S(=O)(=O)c2c(C)nn(C)c2C)cc1	u	n	n	8.2µM	n
COc1ccc(C(=O)c2c3ccc(OC)cc3[n+]([O-])n2Cc2ccc(C(N)=O)cc2)cc1	n	u	n	n	n
CC(C)(C)OC(=O)N1CC=C2C(C#N)=C(N)C(C#N)(C#N)[C@H](c3cccnc3)[C@H]2C1	u	n	n	u	n
O=C(CSc1nc2ccccc2[nH]1)N1c2ccccc2Sc2ccccc21	n	n	n	11.6µM	n
O=C(OCc1cc(=O)n2ccsc2n1)C1(c2ccccc2)CC1	n	x	x	n	n
CCCCNC(=S)N(CCCN(C)C)Cc1cc2cc3c(cc2[nH]c1=O)OCO3	n	n	n	n	n
C=CCNC(=O)c1cnn2c1NC(=C)C=C2C	u	x	x	n	n
COC(=O)c1cn(C(=O)c2ccc(OC)cc2)c2ccccc12	u	5.8µM	2.31µM	n	n
CSc1nc2ccc(S(=O)(=O)NC3CCCCC3)cc2s1	u	n	n	16µM	n
Oc1ccc(C[C@H]2CNC(=S)N2CC2CCCN2C[C@H](Cc2ccc(O)cc2)N2C[C@H](Cc3ccccc3)N(CCc3ccccc3)C2=S)cc1 (stereo partly drawn)	23µM	n	u	n	n
CN(Cc1ccc(Cl)c(Cl)c1)C(C(=O)NCc1ccccc1)c1ccco1 (stereo not drawn)	n	x	x	u	x
CC1=Nc2cc(C(=O)NCCCN3CCN(C)CC3)ccc2Sc2ccc(C)cc21	n	u	n	n	n
O=C(Nc1nc(-c2ccccc2)c(-c2ccccc2)s1)c1ccc(S(=O)(=O)N2CCCC2)cc1	u	n	n	4.1µM	n
CCC(=O)N1CCc2cc(S(=O)(=O)NC(Cc3ccccc3)C(=O)O)ccc21 (stereo not drawn)	n	n	n	n	n
O=C(Cc1sc(Nc2ccccc2)nc1-c1ccccc1)NCc1ccccc1	16.4µM	u	u	u	n
Nc1[nH]c(=S)[nH]c(=O)c1N=O	u	x	x	n	n
CCOC(=O)/C(C#N)=C/Nc1cc(C(=O)OCC)cc2c(OC)c(OC)ccc12	n	2.59µM	23.1µM	n	n
COc1cccc(-c2nc(SCc3cccc(Br)c3)n3[nH]c(=O)cc3n2)c1	n	x	x	u	n
Cc1cnc2ccc3ccccc3c2c1C	5.2µM	x	x	n	x
SMILES	KB-3-1 cytotox	MCF10A rerep	SW480 rerep	KB-V1 cytotox	PINK1 modulator
COC(=O)C1CSC(C)(C)C(=O)N1 (stereo not drawn)	n	0.92µM	n	n	n
CCOc1ccc(NC(=O)CN(C)C(=O)C2CCCC2)cc1OCC	n	0.651µM	n	n	n
COCCNc1nc2c(c(=O)n(C)c(=O)n2C)n1CCCc1ccccc1	n	x	x	16µM	n
O=C(N/N=C/c1ccc(F)cc1)c1cc(-c2ccc3c(c2)OCO3)n[nH]1	n	29µM	n	n	n
COc1ccc(C(=O)/C=C2/C(=O)Nc3ccccc32)c(OC)c1	u	23µM	u	u	n
CC(C)Cn1c([N+](=O)[O-])nc2c1c(=O)[nH]c(=O)n2C	u	11.6µM	u	u	n
O=C(Nc1cccc(NC(=O)c2ccc([N+](=O)[O-])o2)c1)c1ccco1	u	2.3µM	4.1µM	u	n
COc1ccc(C(=O)Nn2c(SCC(=O)NCc3ccco3)nc3ccccc3c2=O)cc1	u	n	n	u	n
Cc1ccccc1NS(=O)(=O)c1ccc(C(=O)NCC(c2ccccc2)N(C)C)cc1 (stereo not drawn)	n	u	n	u	n
Cc1ccnc(NC(=O)c2ccccc2NC(=O)C(C)(C)C)c1	u	16.4µM	16.4µM	10.3µM	n
Cc1ccn2c(=O)nc(SCC(=O)Nc3cccc4ccccc34)nc2c1	n	u	n	n	n
CC1=C(C)/C(=N\OS(=O)(=O)c2ccc(C)cc2)C=CC1=O	u	u	5.2µM	u	n
CC1=CC(=C(C#N)c2nc3ccccc3s2)C=C(C)N1CC1CCCO1 (stereo not drawn)	n	13µM	23.1µM	n	n
CCOC(=O)N1CCN(c2c(NCc3ccccc3OC)c(=O)c2=O)CC1	n	n	u	n	n
COc1cc(-c2cnc3c(NC=O)cc(-c4ccccc4Cl)cn23)cc(OC)c1OC	1.03µM	x	x	3.26µM	n
COc1ccc(-c2nc(Cn3c(SCc4ccc(C)cc4)nc4cccnc43)c(C)o2)cc1OC	x	x	x	x	n
O=C(NCCc1ccccc1)c1ccc(NC(=O)c2cccnc2)cc1	n	n	n	n	n
Cc1cccc(CNC(=O)c2sc(=O)n(Cc3ccc(S(C)(=O)=O)cc3)c2C)c1	u	x	x	15µM	n
CCc1ccc(Nc2ccc(S(=O)(=O)N3CCOCC3)cc2[N+](=O)[O-])cc1	n	n	n	23µM	n
Cc1ccc(S(=O)(=O)NCCC(=O)NC2CCCCCC2)cc1C	n	n	n	18µM	n
O=C(c1ccc(Br)cc1)N(Cc1ccco1)c1ccccn1	n	x	x	n	n
COC(=O)[C@]12CCCCC=C1N(Cc1ccc3c(c1)OCO3)C(=O)[C@H](CC(=O)NCCCN1CCCC1=O)C2	n	x	x	n	x
O=C(COC(=O)c1cc(S(=O)(=O)N2CCCCC2)ccc1N1CCOCC1)c1ccccc1	n	n	n	20.6µM	n
Cc1ccc(C(C)C)c(OCCNC(=S)Nc2cccc3ccccc23)c1	u	u	5.62µM	n	n
CCN(CC)c1ccc(/C=N/NC(=O)c2cccc(S(=O)(=O)Nc3ccccc3OC)c2)c(O)c1	u	u	u	n	n
SMILES	KB-3-1 cytotox	MCF10A rerep	SW480 rerep	KB-V1 cytotox	PINK1 modulator
O=C(Nc1ccc2nc(-c3ccco3)c(-c3ccco3)nc2c1)N1CCCCCC1	n	18µM	u	u	u
COc1ccc(C(c2sc3ncnn3c2O)N2CC(C)OC(C)C2)cc1OC (stereo not drawn)	u	n	u	n	n
CCCOc1ccc(-c2nc3c(c(=O)[nH]c(=O)n3Cc3ccccc3)n2CCO)cc1OCC	n	n	u	n	n
Brc1ccccc1/C=N/Nc1ccc2ccccc2n1	n	16µM	n	n	n
COc1ccc(C(=O)Nc2cnn(Cc3ccc(Cl)cc3)c2)cc1OC	5.8µM	12µM	n	n	n
COc1ccccc1CNC(=O)c1csc2c1CCCC2	n	n	n	n	n
